Results on 92 compounds are retold here after PubChem BioAssay AID463173 (ICCB-Longwood Screening Facility, Harvard Medical School, 2010).

The structures appear in SMILES notation. Screen size: about 52,000 compounds; about 1,700 (3.3%) were called active. The sample as a whole holds a higher share of actives than the screen did. Unmarked numbers belong to inactive results. Cut-off read from the data, not from the text of the source: active = survival mostly below about 52% (no sharp cut-off); inactive = mostly above about 56%.

This experiment has as its system Wild type. Put plainly: growth inhibition of S. aureus wild type versus tarO mutant, primary screen, teichoic acid synthesis inhibitors, RN4220, OD600 (AID 463173). The settings on record: S. aureus RN4220 wild type/DeltatarO growth, OD600, 18 h, stronger effect = lower value, screened at 18.75 µg/mL (by protocol).
With `Cc1nc2cc(NC(=O)Nc3ccccc3Cl)ccc2n1C`, the survival is 109%.
For the compound `Cc1ccc(NC(=O)CSc2nc3nc(C)c(Cc4ccccc4)c(C)n3n2)cc1`, the survival is 47%.
The same measure for `O=S(=O)(Nc1ccc(Br)cc1F)c1ccc2nc(-c3ccccc3)[nH]c2c1`: 71%; for `CCCn1c2ccccc2c2cnn(CC(=O)NC(C)CC)c(=O)c21` (configuration not stated): 64%.
As for `Cc1ccc2cccc(NC(=O)c3ccc(-c4cccc(Cl)c4)o3)c2n1`, the figure is 66%; as for `CCCCCCC1CCC(C(=O)NC(C(=O)O)C(C)C)CC1` (configuration not stated), 59%.
As for `CCOc1ccc(-c2ncnn2-c2sc3c(c2C#N)CCCCC3)cc1`, the figure is 3% (active); as for `COC(=O)c1ccc([C@@H]2Nc3c(C)cc(C)cc3[C@@H]3C=CC[C@@H]32)cc1`, 87%.
For the compound `CC1CCc2c(sc3nnn(Cc4ccccc4)c(=O)c23)C1` (configuration not stated), the survival is 0% (active).
The same measure for `COc1cc(NS(=O)(=O)c2ccc3c(c2)CCN3S(C)(=O)=O)cc(OC)c1`: 73%; for `Cc1ccn2c(Nc3ccccc3C)c(-c3cccnc3)nc2c1`: 71%.
For `Oc1ccccc1-c1nc(/C=C/c2ccccc2Cl)nn1-c1ccccc1`, the survival was 2% (active).
In the case of `O=C(Nc1cccc(C(F)(F)F)c1)Nc1cccs1`, the survival is 4% (active).
As for `O=C1c2[nH]nc(-c3ccccc3O)c2C(c2ccccc2F)N1Cc1ccncc1` (configuration not stated), the survival was 93%.
`COc1ccc(-n2c(SCC(=O)c3ccccc3)nc3c([nH]c4ccccc43)c2=O)cc1`: the survival is 88%.
The same measure for `O=C(Cn1nc(-c2ccc(Cl)cc2)c2ccccc2c1=O)Nc1cccc(C(F)(F)F)c1`: 71%.
Turning to `Cc1c(-c2cccc(NC(=O)Nc3ccccc3)c2)nc2ncccn12`, the survival is 64%.
The same measure for `CCc1ccc(CNC(=O)c2ccc3c(c2)nc2n3CCC(C)C2)cc1` (configuration not stated): 127%; for `CCCCCCc1cc2cc(-c3nnc(-c4cccc(Cl)c4)o3)c(=O)oc2cc1O`: 72%.
The same measure for `c1ccc(-n2nc3ccc4nonc4c3n2)cc1`: 104%; for `Cc1ccc(CNCc2c(C(=O)O)n(Cc3ccccc3C)c3cc(C)ccc23)cc1`: 63%.
The same measure for `O=C(Nc1ccc2nc(C3CC3)n(Cc3ccccc3)c(=O)c2c1)C1CC1`: 104%; for `Cc1nn2c(-c3ccccc3)cc(-c3ccccc3)nc2c1-c1ccc(Cl)cc1`: 86%.
As to `CC(C)c1cc(-c2nc(-c3cccc(Cl)c3)no2)n[nH]1`, the survival was 131%.
Consider `O=[N+]([O-])c1cc(-c2nc(-c3ccccn3)no2)ccc1NCc1ccccc1`, for which the survival was 73%.
For `Cc1ccc2nc(N3CCN(c4cccc(Cl)c4)CC3)c(-n3nc(C)cc3C)nc2c1`, the survival is 3% (active).
As for `CCc1nc2ccccc2n1CC(C)C(=O)O` (configuration not stated), the figure is 108%; as for `Cc1c(C(=O)NCCc2ccc(Cl)cc2)sc2nc3n(c(=O)c12)CCCC3`, 78%.
With `CCn1c(O)c(C=Nc2cccc(O)c2)sc1=S`, the survival was 115%.
As for `CCOC(=O)C1CCN(c2c(C(=O)c3ccc(OC)cc3)cnc3ccccc23)CC1`, the figure is 125%; as for `CCCCC(=O)OC1=C(C(=O)c2ccccc2)N(CCC)S(=O)(=O)c2ccccc21`, 43%.
As for `CNC(=O)C1CCC(Cn2c(=O)c3sccc3n(CC(=O)N3CCCC3)c2=O)CC1` (configuration not stated), the figure is 77%; as for `Cc1ccc(CNC(=O)C2CCN(S(=O)(=O)c3cn(C)cn3)CC2)cc1`, 82%; as for `COc1ccc(NCc2nc3ccccc3n2CCOc2ccccc2C)cc1`, 4% (active).
As for `O=C(Nc1cccc(Cl)c1)c1cc2c(=O)[nH]c3ccccc3c2s1`, the survival is 63%.
As for `O=C(NCc1ccccc1Cl)c1nnc(Cc2ccc(Cl)cc2)o1`, the figure is 85%; as for `Cc1ccc(-c2nnc3ccccc3c2C(=O)Nc2cccc(C(F)(F)F)c2)cc1`, 120%; as for `CCn1c(C(=O)NCc2ccccc2)cc2sc(Cl)cc21`, 2% (active).
As for `COc1ccc(N2CCN(CCCNC(=O)Cn3c(-c4cccs4)cc4ccccc43)CC2)cc1`, the figure is 86%.
As for `CN(C)CCNC(=O)c1ccc(-n2c(-c3ccccc3)cc3c2CCCCC3)cc1`, the figure is 17%; as for `CCOC(=O)CSc1nc2c(sc3ccccc32)c(=O)n1CCO`, -6% (active); as for `COc1cccc(CNC(=O)c2c(C)nn(-c3cccc(C)c3)c2-n2cccc2)c1`, 71%.
Consider `Cc1ccc(Nc2c3c(nc4nc(-c5cccs5)nn24)CCCC3)cc1F`, for which the survival was -3% (active).
With `CCCCNC(=O)c1sc2ncccc2c1-n1cccc1`, the survival is 47%.
The same measure for `Cc1ccc(C)c(NC(=O)CSc2nnc(CNC(=O)c3ccccc3)n2-c2ccccc2)c1`: 63%; for `CC(C)c1ccccc1NC(=O)Cn1cnc2c1c(=O)n(C)c(=O)n2C`: 93%.
As for `CCCCCNC(=O)CCCCCn1c(=O)[nH]c2ccsc2c1=O`, the figure is 62%; as for `CCOC(=O)c1cc2c(=O)n3ccccc3nc2n(Cc2ccco2)c1=NC(=O)c1ccccc1OC`, 64%.
The same measure for `COCCN1C(=O)c2[nH]nc(-c3cc(C)ccc3O)c2C1c1ccc(C(C)C)cc1` (configuration not stated): 11% (active); for `CCc1ccc(C2NC(=O)c3[nH]nc(-c4cccc(OC)c4)c32)cc1` (configuration not stated): 74%.
Take `CC(CNC(=O)c1csc2c1CCCCC2)c1ccccc1` (configuration not stated): the survival is 0% (active).
The same measure for `COc1ccc(-c2nc3ccccc3o2)cc1NC(=O)C(C)(C)Oc1ccc(Br)cc1`: 0% (active); for `Cc1ccc(OCCCC(=O)Nc2sc3c(c2C(N)=O)CCC(C)C3)cc1` (configuration not stated): 148%.
In the case of `Cc1ccc(CCNC(=O)CSCc2nc(-c3ccc(C)cc3)oc2C)cc1`, the survival was 27%.
In the case of `COc1cc(CNCCSc2nnnn2C)ccc1OCc1ccccc1C`, the survival was 68%.
In the case of `CCc1ccc(-c2[nH]c3c(c2-c2c(-n4cccc4)n(C)c(=O)n(C)c2=O)c(=O)n(C)c(=O)n3C)cc1`, the survival is 105%.
As for `CCc1ccc2ncc3c(-c4ccc(C)cc4)nn(CC(=O)Nc4ccc(C)cc4)c3c2c1`, the figure is 47%; as for `CCOC(=O)c1cc(-c2ccccc2)n(-c2cccc(C(=O)Nc3cccc(C(C)=O)c3)c2)c1C`, 70%.
The same measure for `CCCCOC(=O)c1cccc(NC(=O)c2cc3ccccc3o2)c1`: 0% (active).
The same measure for `Cc1cccc(CS(=O)(=O)CC2Nc3ccc(C(=O)NCc4ccccc4)cc3NC2=O)c1` (configuration not stated): 71%; for `COc1cccc(C2=CC(c3cc(Br)ccc3F)n3nnnc3N2)c1` (configuration not stated): -4% (active); for `Cc1nc(N2CCCC2)c2c(C(=O)N3CCN(c4cc(Cl)ccc4C)CC3)c(C)oc2n1`: 99%.
For `O=C(CSc1nc(-c2ccccc2)no1)N1CCN(c2ccc(F)cc2)CC1`, the survival is 91%.
As for `Cc1nc2nc(NCc3cccc(Cl)c3)[nH]n2c(=O)c1Cc1ccccc1`, the figure is 85%; as for `O=C(CSc1nc2cc3ccccc3cc2[nH]1)Nc1ccc(F)cc1`, 76%.
The same measure for `O=C(CSc1nnc(-c2ccccc2Cl)o1)N1CCCc2ccccc21`: 35%.
For `c1ccc(N(c2ccccc2)c2nc(-n3nnc4ccccc43)nc(-n3nnc4ccccc43)n2)cc1`, the survival is 103%.
Take `Cc1csc2nc(COC(=O)c3ccccc3NC(=O)c3ccc(F)cc3)cc(=O)n12`: the survival is 14% (active).
As for `Cc1ccc2cccc(NC(=O)COc3ccccc3Cl)c2n1`, the figure is 134%; as for `COc1ccc(CNS(=O)(=O)c2ccc(C(=O)N(C)C)s2)cc1`, 87%.
Consider `CCOc1ccc(CNC(=O)CCn2nc(C)c3c(C)n(-c4ccccc4)nc3c2=O)cc1`, for which the survival was 129%.
With `CCCCN(CC)CCCNC(=O)c1ccc2c(c1)NC(=O)CN2C`, the survival was 57%.
The same measure for `CCCCCNC(=O)c1ccc2c(c1)ncn2-c1cccc(C)c1`: -3% (active); for `CCn1ccc2c(OCC(=O)Nc3ccc(OC)cc3OC)cccc2c1=O`: -3% (active); for `COc1ccc(-n2c(-c3ccco3)nc3c(cnn3-c3ccc(Cl)cc3)c2=O)cc1`: 90%.
As for `O=C(NCCc1nc2ccccc2n1Cc1ccc(Cl)cc1Cl)c1ccco1`, the figure is 76%; as for `Cc1ccc(NC(=O)c2ccccc2Br)c(C(=O)c2ccccc2)c1`, 25%.
On to `Cc1ccc(CNC(=O)CSCc2nc(-c3ccc(Cl)cc3)oc2C)cc1`, for which the survival is 88%.
As for `Cc1ccc(NC(=O)CSc2nc3ccccc3n2CC(=O)N(C)C2CCCCC2)cc1C`, the figure is 78%; as for `O=c1[nH]c(SCc2cccc(Cl)c2)nc2c1CCC2`, 91%; as for `CC(CN1CCCC1)OC(=O)c1ccc(F)cc1` (configuration not stated), 109%.
As for `O=C(CSc1nccn1Cc1ccc(Cl)cc1)Nc1nc2ccccc2s1`, the figure is 0% (active).
As for `CCc1ccc(CN(Cc2ccco2)C(=O)COc2ccccc2Cl)cc1`, the figure is 85%; as for `Cc1cc(SCC(=O)Nc2nsc(-c3ccc(C(C)(C)C)cc3)n2)nc2ccccc12`, 7% (active); as for `CCOC(=O)C1CCN(C(=O)c2ccc3c(c2)N=C(CC)c2cc(C)ccc2S3)CC1`, 29%.
As for `O=C(c1ccccc1)N1CCc2cc(CNS(=O)(=O)c3ccc(Cl)s3)ccc21`, the survival is 66%.
The same measure for `Cc1cccc(Cn2c(COc3ccc(Cl)cc3)nc3ccccc32)c1`: 61%; for `Cc1ccc(CCNC(=O)Cn2ncc3c([nH]c4ccc(C)cc43)c2=O)cc1`: 131%; for `CC(=O)Nc1ccc(NC(=O)CCS(=O)(=O)c2ccc3c(c2)CC(=O)N3C)cc1`: 66%.
With `COc1cc(Cl)c(C)cc1Nc1nc2ccccc2n2cnnc12`, the survival is 127%.
The same measure for `Cc1ccc(CN2CCCn3nc(C(=O)NCCc4ccccc4C)cc3C2=O)cc1`: 79%.
Turning to `COc1ccc(C2C(=O)N(C3CCC(C)CC3)CC(=O)N2C2CCCCC2)cc1OC` (configuration not stated), the survival is 64%.
